This note sets out measurements from PubChem BioAssay.

Active and inactive are the calls of the source.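 How the source made its calls, unless noted: active means compounds killing one labelled cell type while sparing the other, by normalised counts and ratio limits, not self-fluorescent; inactive means the rest.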

By viability is commonly meant a read-out of living cells in per cent, often relative to untreated cells. The inhibition is the drop in the measured response relative to a control, in per cent.

Test [1] in a line: liver-stage malaria parasite growth inhibition, primary screen, cell-based, HepG2, luciferase luminescence, HepG2 viability (AID 624349; in the data active means parasite load remaining mostly below about 12%, no sharp cut-off; inactive means mostly above about 10%;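 further: 100% = mean of DMSO negative control wells on the same plate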). To be noted: P. berghei liver stage in HepG2, luciferase luminescence, concentration not given here; parasite load remaining: stronger effect = lower value; viability: measured here: HepG2 viability without parasites.
In test [2] the target is 6-phosphogluconate dehydrogenase, decarboxylating (Homo sapiens) (UniProt P52209). Kind of test: 6PGD enzyme inhibitors, primary screen, biochemical, human, recombinant enzyme, NADPH absorbance (AID 1159550;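 active means at least 20% inhibition of 6-phosphogluconate dehydrogenase activity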). Conditions: recombinant 6PGD, NADPH absorbance 341 nm; at 10 µM; stronger effect = higher value.
Test [3] can be described thus: differential killing of epithelial or mesenchymal cells, primary screen, imaging, PC-3E GFP, TEM4-18 mCherry, co-culture (AID 1345086).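 On all read-outs here: cells exposed to compound for 72 h before imaging.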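 On red/green cell ratio (normalised): normalised mesenchymal count divided by normalised epithelial count so high means epithelial killing.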 Conditions: imaging cell counts, at 1 µM; for red/green cell ratio (normalised): actives lie on both sides, counts scaled to control wells, 1 = unselective.
Test [4] can be described thus: sensitizers of A549 cells to miR-34 induction, primary screen, imaging, A549 dox-inducible miR-34, nuclei and caspase counts (AID 1347080;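 active means compounds whose cell count with miR-34 switched on is under 0.7 times the count with it off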). To be noted: A549 miR-34 inducible, Hoechst nuclei count, 48 h.
In test [5] the target is Mitogen-activated protein kinase 7 (Homo sapiens) (UniProt Q13164). The test is described as follows: ERK5 transactivation activators in reporter cells, primary screen, cell-based, HTS (AID 1508626;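 active means luciferase signal above three times the same-plate solvent-only control wells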;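 further: luciferase driven by Gal4-ERK5 fusion binding five Gal4 sites before minimal TATA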). Conditions: HeLa Gal4-ERK5 transactivation, 18 h, at 5 µM, stronger effect = higher value.
Setting [6] is: measured here: epithelial PC-3E GFP cell survival.
The mark [7] stands for this setting: measured here: mesenchymal TEM4-18 mCherry cell survival.

Chain of 6-phosphogluconate dehydrogenase, decarboxylating (Homo sapiens) (P52209 whole entry, looked up): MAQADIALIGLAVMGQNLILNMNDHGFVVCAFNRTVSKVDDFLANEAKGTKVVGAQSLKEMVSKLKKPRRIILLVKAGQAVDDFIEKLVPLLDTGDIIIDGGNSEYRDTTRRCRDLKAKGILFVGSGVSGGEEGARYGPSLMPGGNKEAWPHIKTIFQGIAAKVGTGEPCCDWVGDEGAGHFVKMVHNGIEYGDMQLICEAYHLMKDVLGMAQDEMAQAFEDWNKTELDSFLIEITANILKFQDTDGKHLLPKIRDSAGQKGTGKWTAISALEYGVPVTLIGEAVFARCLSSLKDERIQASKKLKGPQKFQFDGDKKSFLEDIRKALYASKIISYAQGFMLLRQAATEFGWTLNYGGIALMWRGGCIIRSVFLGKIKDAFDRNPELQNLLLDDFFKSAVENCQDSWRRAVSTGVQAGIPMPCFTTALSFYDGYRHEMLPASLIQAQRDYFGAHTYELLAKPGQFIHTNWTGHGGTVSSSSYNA
Chain of Mitogen-activated protein kinase 7 (Homo sapiens) (Q13164 whole entry, looked up, the tested form may be a part): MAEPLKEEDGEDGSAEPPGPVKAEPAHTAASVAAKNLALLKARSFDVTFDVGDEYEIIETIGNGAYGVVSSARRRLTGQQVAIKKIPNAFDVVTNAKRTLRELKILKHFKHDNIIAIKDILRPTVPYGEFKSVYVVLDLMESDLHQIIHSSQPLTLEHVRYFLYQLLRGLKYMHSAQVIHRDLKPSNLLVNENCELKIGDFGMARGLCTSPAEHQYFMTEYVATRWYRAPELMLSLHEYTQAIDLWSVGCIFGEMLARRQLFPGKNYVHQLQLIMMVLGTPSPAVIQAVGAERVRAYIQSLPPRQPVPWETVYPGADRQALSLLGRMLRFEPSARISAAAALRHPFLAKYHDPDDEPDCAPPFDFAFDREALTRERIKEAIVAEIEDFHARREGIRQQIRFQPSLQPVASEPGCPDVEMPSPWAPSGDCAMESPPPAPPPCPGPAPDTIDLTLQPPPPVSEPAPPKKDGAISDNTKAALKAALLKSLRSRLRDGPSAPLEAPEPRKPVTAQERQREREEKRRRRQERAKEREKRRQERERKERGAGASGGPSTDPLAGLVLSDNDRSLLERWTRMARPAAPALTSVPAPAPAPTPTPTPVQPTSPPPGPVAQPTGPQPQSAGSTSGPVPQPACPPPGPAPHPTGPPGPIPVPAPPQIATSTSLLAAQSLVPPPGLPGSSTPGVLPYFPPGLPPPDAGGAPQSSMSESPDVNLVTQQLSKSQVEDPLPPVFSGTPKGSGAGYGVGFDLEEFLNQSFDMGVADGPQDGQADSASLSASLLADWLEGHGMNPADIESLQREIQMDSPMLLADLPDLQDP

As for `CO[C@H]1/C=C/O[C@@]2(C)Oc3c(C)c(O)c4c(O)c(c5c(nc6cc(C)ccn65)c4c3C2=O)NC(=O)/C(C)=C\C=C\[C@H](C)[C@H](O)[C@@H](C)C(O)[C@@H](C)[C@H](OC(C)=O)[C@@H]1C` (stereo not given in full), the parasite load remaining in test [1] is 51.2% (inactive). Besides, in test [1], the viability is 113%. Moreover, the inhibition in test [2] is -0.37% (inactive). The red/green cell ratio (normalised) in test [3] was 1.15 (inactive). Moreover, the normalised cell number stood at 1.21 in test [3] (setting [6]) and 1.39 in test [3] (setting [7]). For the same compound, the fold change in test [4] (stronger effect = lower value, cell number ratio, induced over uninduced) was 0.902 (inactive); in test [4] (measured here: relative caspase fold change +Dox/-Dox), 2.53. Further, the cell count is 11500 in test [4] (measured here: total cells with miR-34 induction, stronger effect = lower value) and 12700 in test [4] (measured here: total cells without miR-34 induction).

Take `COc1c2ccccc2nc2occc12`: the inhibition in test [2] is 7.87% (inactive). In test [3], the red/green cell ratio (normalised) was 1.02 (inactive). The normalised cell number is 1.03 in test [3] (setting [6]) and 1.05 in test [3] (setting [7]). In addition, the luciferase signal in test [5] was 40 AU (inactive).

Regarding `CC(C)=CC1C(CO)C1(C)C` (stereo not given), the inhibition in test [2] was 2.26% (inactive). In addition, the red/green cell ratio (normalised) in test [3] was 0.97 (inactive). Besides, the results for the normalised cell number in test [3] (setting [6]) and in test [3] (setting [7]) were 0.97 and 0.94, respectively. Also, the luciferase signal in test [5] was 68 AU (inactive).

For `Cc1cc(=O)oc2c(O)c(O)ccc12`, the inhibition in test [2] is -1.28% (inactive). In addition, in test [3], the red/green cell ratio (normalised) is 1.02 (inactive). In addition, the normalised cell number came out at 0.87 in test [3] (setting [6]) and 0.89 in test [3] (setting [7]). In addition, the luciferase signal in test [5] is 44 AU (inactive).

Regarding `COc1cccc(O)c1O`, in test [2], the inhibition is -0.395% (inactive). For the same compound, the red/green cell ratio (normalised) in test [3] is 0.97 (inactive). For the same compound, the values for the normalised cell number in test [3] (setting [6]) and in test [3] (setting [7]) were 0.99 and 0.96, respectively. Further, the luciferase signal in test [5] is 52 AU (inactive).

For `C=C1C(=O)O[C@@H]2C[C@@]3(C)CCC[C@H](C)C3=C[C@H]12`, the inhibition in test [2] is 8.8% (inactive). For the same compound, the red/green cell ratio (normalised) in test [3] is 1.12 (inactive). Further, the normalised cell number in test [3] (setting [6]) is 0.81; in test [3] (setting [7]) it was 0.9. In addition, in test [5], the luciferase signal is 84 AU (inactive).

For the compound `COc1c(-c2coc3cc4c(cc3c2=O)CC(O)C(C)(C)O4)ccc2c1C=CC(C)(C)O2` (stereo not given), in test [2], the inhibition was -4.11% (inactive). Further, in test [3], the red/green cell ratio (normalised) was 0.82 (inactive). Besides, the normalised cell number in test [3] (setting [6]) was 1.08; in test [3] (setting [7]) it was 0.88. For the same compound, the luciferase signal in test [5] is 24 AU (inactive).

For the compound `CC(=O)O[C@H]1C[C@@H](OC(C)=O)C(C)(C)C2CC(=O)[C@]3(C)C(CC[C@@]4(C)[C@H](c5ccoc5)OC(=O)[C@H]5O[C@]543)[C@]21C` (stereo not given in full), the inhibition in test [2] is 6.24% (inactive). Besides, the red/green cell ratio (normalised) in test [3] was 0.93 (inactive). The results for the normalised cell number in test [3] (setting [6]) and in test [3] (setting [7]) were 0.94 and 0.87, respectively. Also, the luciferase signal in test [5] is 16 AU (inactive).

In the case of `COc1c(O)cc(O)cc1O`, the inhibition in test [2] is 8.04% (inactive). Further, the red/green cell ratio (normalised) in test [3] was 1.07 (inactive). In addition, the normalised cell number in test [3] (setting [6]) was determined as 0.92; in test [3] (setting [7]), 0.98. In test [5], the luciferase signal is 40 AU (inactive).

Turning to `COC(=O)c1c(C)cc(O)cc1O`, in test [2], the inhibition was 7.84% (inactive). Moreover, the red/green cell ratio (normalised) in test [3] was 1.06 (inactive). Besides, the normalised cell number in test [3] (setting [6]) is 0.91; in test [3] (setting [7]) it was 0.97. Moreover, in test [5], the luciferase signal is 36 AU (inactive).

Take `COc1c(O)cccc1O`: in test [2], the inhibition is -5.16% (inactive). In addition, the red/green cell ratio (normalised) in test [3] is 0.77 (inactive). The figures for the normalised cell number in test [3] (setting [6]) and in test [3] (setting [7]) were 0.96 and 0.74, respectively. Also, the luciferase signal in test [5] was 76 AU (inactive).

Turning to `C=C(C)C1CC=C(CO)CC1` (stereo not given), in test [2], the inhibition was 1.85% (inactive). Also, the red/green cell ratio (normalised) in test [3] was 1.04 (inactive). For the same compound, the normalised cell number was found to be 0.95 in test [3] (setting [6]) and 0.99 in test [3] (setting [7]). Also, in test [5], the luciferase signal is 68 AU (inactive).

Regarding `CC(C)[C@@H]1CC[C@@H](C)CC1=O`, the inhibition in test [2] is 15.9% (inactive). For the same compound, the red/green cell ratio (normalised) in test [3] was 0.93 (inactive). In addition, the values for the normalised cell number in test [3] (setting [6]) and in test [3] (setting [7]) were 1.16 and 1.08, respectively. The luciferase signal in test [5] is 52 AU (inactive).

For the compound `S=c1[nH]c2ccccc2s1`, in test [2], the inhibition is -1.67% (inactive). For the same compound, the red/green cell ratio (normalised) in test [3] is 0.97 (inactive). Further, the results for the normalised cell number in test [3] (setting [6]) and in test [3] (setting [7]) were 1.13 and 1.09, respectively. In addition, the luciferase signal in test [5] is 48 AU (inactive).

Regarding `COc1cc2c(cc1OC)C(=O)OC2`, the inhibition in test [2] was 7.46% (inactive). In test [3], the red/green cell ratio (normalised) was 0.97 (inactive). In addition, the results for the normalised cell number in test [3] (setting [6]) and in test [3] (setting [7]) were 0.96 and 0.94, respectively. Further, the luciferase signal in test [5] is 160 AU (inactive).
